Measured values taken from PubChem BioAssay (NCATS).
Records with an inconclusive call do not appear. Active and inactive are the calls of the source. Calls follow the shape of the dose curve; as a rule, active = well fitted curve in the direction sought with a large enough effect; inconclusive = small, poorly fitted or top-dose-only effect, or another doubt; inactive = no such curve, though single readings can be large; an effect the other way counts as inactive or inconclusive.

Key:
[1] = qHTS for inhibitors of adenylyl cyclases using a fission yeast platform: a pilot screen against the NCATS LOPAC library (AID 1347410);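 also: plate controls were DMSO vehicle for no effect and DPI positive control for full effect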; conditions: S. pombe CHP2027, fbp1-GFP fluorescence, 18 h, yeast expressing mammalian AC9 and human GNAS; series mostly up to 57.5 µM
Summary of the method: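 Fission yeast qHTS: CHP2027 cells (AC9-GNAS-PDE4D2, fbp1-GFP), 5x10^6 cells/mL working density, EMM + His/Lys/Ura; LOPAC at up to 57 µM final; 18 h dark, 30C; GFP by laser cytometry. DPI positive control, DMSO vehicle.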

[2] = biological target: Single-stranded DNA cytosine deaminase (Homo sapiens) (UniProt Q9GZX7); assay: Validation qHTS assay for inhibitors of Activation Induced Cytidine Deaminase (AID): AID signal (AID 1347429); conditions: Recombinant AID, FRET ssDNA deamination with UDG, fluorescence; series mostly up to 115 µM; also: potency is read from the fitted curve at half-maximal effect; as to activity change, negative = inhibition: % is scaled to controls: 0 for no effect and ±100 for the full control effect
Single-stranded DNA cytosine deaminase (Homo sapiens), sequence (Q9GZX7 whole entry, looked up): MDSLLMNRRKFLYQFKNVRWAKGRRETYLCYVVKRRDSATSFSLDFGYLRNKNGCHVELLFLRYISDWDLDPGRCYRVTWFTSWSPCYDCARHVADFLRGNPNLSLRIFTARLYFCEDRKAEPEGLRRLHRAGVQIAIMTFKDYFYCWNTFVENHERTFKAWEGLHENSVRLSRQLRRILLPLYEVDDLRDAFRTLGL
Summary of the method: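 Compounds (up to 114 uM final) are tested against AID plus UDG using DJC20/DJC23 FRET substrate. Reactions incubate 4 hr at room temperature, receive NaOH for 30 min, and are read at Ex 540/Em 590 nm.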

[3] = Primary qHTS for inhibitors of La Crosse Virus (LACV) - induced cell death in SH-SY5Y cells (AID 1508616); conditions: SH-SY5Y LACV cytopathicity rescue, ATP luminescence, 6 d; series mostly up to 4.29 µM; also: potency is read from the fitted curve at half-maximal effect;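 as to activity change: top concentration of the series differs between compounds; 0% = infected DMSO wells and 100% = uninfected DMSO wells; higher means more rescue of cells from virus-induced death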
Summary of the method: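 Screening measures cell viability in LACV-infected SH-SY5Y cultures. Compound was added before virus (0.01 MOI), and ATP was detected by luminescence 6 days later.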

[4] = biological target: Calcium and integrin-binding protein 1 (Homo sapiens) (UniProt Q99828); assay: Validation qHTS for Identification of Calcium Integrin Binding protein 1 (CIB1) Competitor (AID 1508618); conditions: CIB1-GST / FITC-alphaIIb peptide fluorescence polarization; series mostly up to 114 µM; also: % is scaled to controls: 0 for no effect and ±100 for the full control effect
Calcium and integrin-binding protein 1 (Homo sapiens), sequence (Q99828 whole entry, looked up): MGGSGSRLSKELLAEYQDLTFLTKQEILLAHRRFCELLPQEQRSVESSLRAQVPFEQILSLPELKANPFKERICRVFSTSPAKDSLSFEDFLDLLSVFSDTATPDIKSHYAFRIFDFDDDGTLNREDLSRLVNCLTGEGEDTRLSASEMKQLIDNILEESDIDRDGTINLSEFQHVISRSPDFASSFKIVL
Summary of the method: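 Displacement of FITC-alphaIIb peptide (100 nM) from CIB1-GST (1 uM) is monitored by polarization in quantitative HTS format; buffer carries 5 mM CaCl2 and 125 mM NaCl at pH 7.4, incubations are at room temperature.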

[5] = biological target: Protein phosphatase 1D (Homo sapiens) (UniProt O15297); assay: RapidFire Mass Spectrometry qHTS Assay for Modulators of WT P53-Induced Phosphatase 1 (WIP1) (AID 1347424); conditions: WIP1 dephosphorylation of phosphopeptide, RapidFire MS; series mostly up to 63 µM;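 also: amount of dephosphorylated VEPPL-S-QETFS peptide product formed by WIP1; plate controls were DMSO wells for no effect and GSK830371 inhibitor control at 10 µM for full effect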
Protein phosphatase 1D (Homo sapiens), sequence (O15297 whole entry, looked up): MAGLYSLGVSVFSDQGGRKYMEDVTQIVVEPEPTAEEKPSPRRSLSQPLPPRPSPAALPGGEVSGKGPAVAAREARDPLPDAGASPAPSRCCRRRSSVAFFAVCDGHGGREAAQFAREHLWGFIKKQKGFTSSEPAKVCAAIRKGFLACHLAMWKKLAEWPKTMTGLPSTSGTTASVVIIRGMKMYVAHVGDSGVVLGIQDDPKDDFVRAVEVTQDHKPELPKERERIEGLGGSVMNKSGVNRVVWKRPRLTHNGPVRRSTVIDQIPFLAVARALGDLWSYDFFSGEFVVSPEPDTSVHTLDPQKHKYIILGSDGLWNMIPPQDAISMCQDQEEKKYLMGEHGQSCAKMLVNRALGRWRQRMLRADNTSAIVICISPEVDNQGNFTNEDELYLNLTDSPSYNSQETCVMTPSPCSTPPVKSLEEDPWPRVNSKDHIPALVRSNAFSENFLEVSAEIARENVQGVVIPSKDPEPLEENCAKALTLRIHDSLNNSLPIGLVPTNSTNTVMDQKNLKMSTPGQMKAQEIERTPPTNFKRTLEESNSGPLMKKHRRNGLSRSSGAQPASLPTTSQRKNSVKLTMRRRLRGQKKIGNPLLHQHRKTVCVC
Summary of the method: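 Mass-spectrometric measurement of dephosphorylated peptide after a 5 min room-temperature reaction of 10 nM WIP1 with 2 uM phosphopeptide, following 1 h compound preincubation in 30 mM MgCl2 buffer.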

[6] = biological target: Protein phosphatase 1D (Homo sapiens) (UniProt O15297); assay: Rhodamine-PBP qHTS Assay for Modulators of WT P53-Induced Phosphatase 1 (WIP1) (AID 1347425); conditions: recombinant WIP1, Rhodamine-PBP phosphate fluorescence, real-time; series mostly up to 57.5 µM; also: % of control where 0% means no effect
Summary of the method: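 5 nM WIP1 + 10 uM Rh-PBP, 50 mM Tris pH 7.5, 30 mM MgCl2, 1 mM TCEP, 0.1 mM EGTA, BSA; cpds pinned, 1 hr RT; + 10 uM phosphopeptide; fluorescence 1-min reads x 11 min; delta = f1 - f0.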

[7] = biological target: Calcium and integrin-binding protein 1 (Homo sapiens) (UniProt Q99828); assay: Primary qHTS for Identification of Calcium Integrin Binding Protein 1 (CIB1) Competitor (AID 1508620); conditions: CIB1-GST / FITC-alphaIIb peptide fluorescence polarization; series mostly up to 114 µM;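 also: GST tagged CIB1 binding a fluorescein labelled alphaIIb integrin peptide tracer; top concentration of the series differs between compounds; % is scaled to controls: 0 for no effect and ±100 for the full control effect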
Summary of the method: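 Fluorescence polarization competition: CIB1-GST (1 uM final) preincubated with compound 15 min at room temperature, then FITC-labeled alphaIIb peptide (100 nM final) added for another 15 min. Polarization read at Ex 480/Em 540.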

[8] = qHTS to identify inhibitors of the type 1 interferon - major histocompatibility complex class I in skeletal muscle: primary screen against the NCATS Mechanism Interrogation Plate v5.0 (MIPE) Libary (AID 1347411); conditions: iHSKM cells + IFN-b, HiBiT-tagged MHC-I luminescence, 24 h; series mostly up to 45.8 µM;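 also: plate controls were vehicle for no effect and reference inhibitor for full effect; nearly all actives have a fitted effect of over 65% in size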
Summary of the method: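 IFN-beta-driven (4 ng/ml) HLA-B-HiBit expression in CRISPR-tagged C25cl48 myoblasts; compounds 11-pt, 1:3, max 46 uM, 24 hr exposure; lytic NanoLuc complementation luminescence.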

CNCCC(Oc1ccccc1C)c1ccccc1 (stereo not given)
inactive: outcome [1] | Potency [2] | Potency [3] | outcome [4]

C[C@]12C=CC(=O)C=C1[C@@H](F)C[C@@H]1[C@@H]2[C@@H](O)C[C@@]2(C)[C@H]1CC[C@]2(O)C(=O)CO
inactive: Potency [5] | outcome [6] | Potency [3] | Potency [7]

CC[C@H](C)C(=O)O[C@H]1CCC=C2C=C[C@H](C)[C@H](CC[C@@H]3C[C@@H](O)CC(=O)O3)[C@H]21
inactive: outcome [1] | Potency [8] | Potency [2] | Potency [3] | outcome [4]

CN(C(=O)CN(CCO)CC(=O)N(C)C(C)(C)Cc1ccccc1)C(C)(C)Cc1ccccc1
inactive: Potency [5] | outcome [6] | Potency [3]

CNCCC=C1c2ccccc2CCc2ccccc21
inactive: outcome [1] | Potency [2] | outcome [4]

C=C(CC)C(=O)c1ccc(OCC(=O)O)c(Cl)c1Cl
inactive: Potency [5]

CC1(C)CCC(NC(=O)[C@@H](N)CCC(=O)O)CC1
inactive: outcome [1] | Potency [2] | Potency [3] | outcome [4]

CCCCCCCCCCCCCCCC[N+](C)(C)CC
inactive: Potency [5] | outcome [6]

C[N+]1(CCCCC[N+]2(C)CCCC2)CCCC1
inactive: outcome [1] | Potency [2] | Potency [3] | outcome [4]

CN(C)CC/C=C1\c2ccccc2Sc2ccc(Cl)cc21
inactive: Potency [5] | outcome [6] | Potency [3]

CC(=O)OCC(=O)[C@@]12OC(C)(C)O[C@@H]1C[C@H]1[C@@H]3C[C@H](F)C4=CC(=O)C=C[C@]4(C)[C@@]3(F)[C@@H](O)C[C@@]12C
inactive: Potency [8] | outcome [6] | Potency [7]

CC(O)C(=O)O (stereo not given)
inactive: Potency [5] | outcome [6]

CC(=O)O[C@H]1C[C@@H]2CC[C@@H]3[C@H](CC[C@@]4(C)[C@H]3C[C@H]([N+]3(C)CCCCC3)[C@@H]4OC(C)=O)[C@@]2(C)C[C@@H]1[N+]1(C)CCCCC1
inactive: outcome [1] | outcome [4]
active: Potency [2] 7.94 µM

N[C@H](CO)C(=O)O
inactive: outcome [1] | Potency [2] | Potency [3] | outcome [4]

O=C(O)c1cc2cc(Cc3cccnc3)ccc2o1
inactive: outcome [1] | Potency [2] | outcome [4]

O=C(O)CCCCC(=O)O
inactive: Potency [5] | outcome [6] | Potency [3]

C[C@@H]1C(=O)NC2=Nc3cccc(Cl)c3CN21
inactive: outcome [1] | Potency [2] | Potency [3] | outcome [4]

COc1cc2c(cc1O)CC[C@@H]1[C@@H]2CC[C@]2(C)[C@@H](O)CC[C@@H]12
inactive: outcome [1] | Potency [2] | outcome [4]
active: Potency [3] 0.631 µM

CCCn1c(=O)[nH]c(=O)c2[nH]cnc21
inactive: outcome [1] | Potency [2] | Potency [3] | outcome [4]

C1CCc2nnnn2CC1
inactive: outcome [1] | Potency [2] | outcome [4]

C/C=C/c1ccc(OC)cc1
inactive: Potency [5] | outcome [6] | Potency [3]

C[C@]12C=CC(=O)C=C1CC[C@@H]1[C@@H]2[C@@H](O)C[C@@]2(C)[C@H]1CC[C@]2(O)C(=O)CO
inactive: Potency [8] | Potency [5] | outcome [6] | Potency [3] | Potency [7]

C[C@]12CC[C@@H]3c4ccc(O)cc4CC[C@H]3[C@@H]1CC[C@@H]2O
inactive: outcome [1] | Potency [2]

CC(=O)OCC(=O)[C@@]12N=C(C)O[C@@H]1C[C@H]1[C@@H]3CCC4=CC(=O)C=C[C@]4(C)[C@H]3[C@@H](O)C[C@@]12C
inactive: Potency [8] | Potency [5] | outcome [6] | Potency [3] | Potency [7]

CC(C)(C)CC(C)(C)c1ccc(OCCOCC[N+](C)(C)Cc2ccccc2)cc1
inactive: Potency [5] | outcome [6] | Potency [3]

COC(=O)[C@H]1[C@H]2C[C@H]3c4[nH]c5ccccc5c4CCN3C[C@H]2CC[C@@H]1O
inactive: outcome [1] | Potency [2] | Potency [3]

O=c1[nH]c(=O)n([C@H]2C[C@H](O)[C@@H](CO)O2)cc1C(F)(F)F
inactive: Potency [5] | outcome [6] | Potency [3] | Potency [7]

CC(C)C[C@H]1C(=O)N2CCC[C@H]2[C@]2(O)O[C@](NC(=O)[C@@H]3C=C4c5cccc6[nH]c(Br)c(c56)C[C@H]4N(C)C3)(C(C)C)C(=O)N12
inactive: outcome [1] | Potency [2] | Potency [3] | outcome [4]

CCC(NC(C)C)C(O)c1ccc(O)c(O)c1 (stereo not given)
inactive: outcome [1] | Potency [2] | Potency [3] | outcome [4]

C[C@]12CCC(=O)C=C1[C@@H]1C[C@@H]1[C@H]1[C@@H]3[C@@H]4C[C@@H]4[C@@]4(CCC(=O)O4)[C@@]3(C)CC[C@@H]12
inactive: Potency [5] | outcome [6] | Potency [3] | Potency [7]

CC(C)NC[C@@H](O)COc1cccc2ccccc12
inactive: Potency [5] | outcome [6] | Potency [3] | Potency [7]

Nc1ccc(/C=C/c2ccc(N)cc2S(=O)(=O)O)c(S(=O)(=O)O)c1
inactive: activity change, negative = inhibition [6] 11.7% [at 0.575 µM] | activity change [3] 5.33% [at 0.0343 µM] | activity change, negative = inhibition [7] -1.2% [at 1.07 µM]
